Experimental data: the supplement of paper PMC10981050
Values joined by “and” are separate entries in the source; they are usually repeats but may differ in a detail not shown here. Equal entries are not always repeated. Structures can show the parent of a compound that is named as a salt.

What was measured:
Assay in all cases: cell viability relative to vehicle control; higher = less cytotoxic
Settings in all cases: 10 µM
K562 = tested on: K562
Procedure, shortened: (§1)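 Four leukaemia lines, as CRISPR-edited mutant clones and isogenic wild-type clones, were tested against Selleck bioactive, kinase and epigenetic probe libraries after removal of identity-inconsistent compounds. Cells were exposed to a single 10 µM dose for 48 h, and CellTiter-Glo luminescence was then read. Viability was calculated relative to the on-plate vehicle control.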

MARIMO = tested on: MARIMO
Procedure, shortened: as §1

MOLM14 = tested on: MOLM14
Procedure, shortened: as §1

OCI-AML2 = tested on: OCI-AML2
Procedure, shortened: as §1

SMILES | cell viability (K562; SRSF2 genotype: SRSF2 P95H/wt) | cell viability (K562; SRSF2 genotype: SRSF2 wt/wt) [%] | cell viability (MARIMO; SRSF2 genotype: SRSF2 P95H/wt) [%] | cell viability (MARIMO; SRSF2 genotype: SRSF2 wt/wt) [%] | cell viability (MOLM14; SRSF2 genotype: SRSF2 P95H/wt) [%] | cell viability (MOLM14; SRSF2 genotype: SRSF2 wt/wt) [%] | cell viability (OCI-AML2; SRSF2 genotype: P95H/wt) [%] | cell viability (OCI-AML2; SRSF2 genotype: wt/wt) [%]
Cc1[nH]nc(C(F)(F)F)c1Cc1sc2c(c1C(=O)N1C[C@](C)(O)CO1)c(=O)n(C)c(=O)n2C(C)C | 40% and 62.9% | 61.3 | 90.5 | 103 | 92.8 | 89.3 | 99.7 | 99.9
CCOC(=O)O[C@]1(C(=O)OCCl)CC[C@H]2[C@@H]3CCC4=CC(=O)C=C[C@]4(C)[C@H]3[C@@H](O)C[C@@]21C [Loteprednol etabonate] | 93.6% and 104% | 98 | 92.1 | 98.5 | 96.3 | 97.2 | 111 | 114
COCCOc1ccc2c(c1)ncn2-c1ccc2cccc(N3CCC(N)CC3)c2n1 | 72.2% and 70.2% | 63.5 | 2.19 | 1.07 | 0.96 | -0.03 | 0.57 | 3.99
CC1(C)S[C@@H]2[C@H](NC(=O)[C@H](N)c3ccc(O)cc3)C(=O)N2[C@H]1C(=O)O [Amoxicillin (Amoxycillin)] | 97.3% and 90.7% | 91.7 | 91.2 | 98.5 | 99.7 | 100 | 92.4 | 105
CCN(CC)CCOc1ccc(C(=C(Cl)c2ccccc2)c2ccccc2)cc1 [Clomifene citrate (Serophene)] | 37.2% and 36.3% | 62.6 | 57.2 | 61.7 | 50.8 | 60.9 | 54.5 | 52.3
Nc1ccc(/C=C/C(=O)NCc2cc3cc(-c4ccc(C(=O)N5CCC(F)(F)CC5)cc4)cc(-c4ccc(F)cc4)c3o2)cn1 | 19.8% and 14.3% | 19.1 | 10 | 13.1 | 4.36 | 1.09 | 4.54 | 4.59
Cc1c(NC(=O)OC[C@@H]2COCCN2)cn2ncnc(Nc3ccc4c(cnn4Cc4cccc(F)c4)c3)c12 | 75.3% and 73.2% | 71.7 | 76.4 | 79.8 | 63.8 | 69.6 | 68.7 | 64.8
Cc1cc(C2CCCCC2)n(O)c(=O)c1 [Ciclopirox ethanolamine] | 59.6% and 58.8% | 47.2 | 21.4 | 26.4 | 8.86 | 2.23 | 18 | 18
COc1cc(N2CCC(N)CC2)ccc1Nc1ncc(Cl)c(-c2c[nH]c3ccccc23)n1 | 14.5% and 15.7% | 7.15 | 37.8 | 33.6 | 1.81 | 5.73 | 6 | 16.7
